From the supplement of paper PMC8007513 come the findings set out here.

Molecules are shown by their SMILES. Structures can show the parent of a compound that is named as a salt. ± gives the standard error. Out of some 1,300 compounds screened, about 130 (10%) showed an effect of 50% or more. What follows is part of a selection rich in strong results, with near analogues and random picks from the rest.

The test system of the assay is Trichoderma virens ATCC 9645. Nature of the assay: growth yield (OD600) with compound + IPBC relative to untreated control; higher = less growth inhibition. Particulars: compound concentration: 100 uM, IPBC concentration: 200 ng/ml. In a few lines: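 Plates were read for OD600 at 40 h and 72 h after Trichoderma virens ATCC 9645 spores (15,000 spores ml^−1 in potato dextrose broth) were grown at 30 °C with library compounds at 100 μM final, with or without a biocide at 200 ng ml^−1. Growth is stated relative to the control with neither agent, as the mean of duplicate screens.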

For `COc1ccc(CN2CCNCC2)c(OC)c1OC` [Trimetazidine dihydrochloride] + CCCCNC(=O)OCC#CI [3-iodo-2-propynyl butylcarbamate (IPBC)], the growth yield is, setting by setting: (40 h) 85 ± 2.1%; (72 h) 91.87 ± 0.42%.
Consider `CCCCCN(C)CCC(O)(P(=O)(O)O)P(=O)(O)O` [Ibandronate sodium] + CCCCNC(=O)OCC#CI [3-iodo-2-propynyl butylcarbamate (IPBC)], for which the growth yield was 87.84 ± 0.48% (40 h) and 96.8 ± 0.94% (72 h).
As for `Cc1c(OCC(F)(F)F)ccnc1C[S+]([O-])c1nc2ccccc2[nH]1` (stereo not given) [Lansoprazole] + CCCCNC(=O)OCC#CI [3-iodo-2-propynyl butylcarbamate (IPBC)], the growth yield runs as follows: (40 h) 68.1 ± 2.1%; (72 h) 91.87 ± 0.21%.
With `CC(C)c1c(C(=O)Nc2ccccc2)c(-c2ccccc2)c(-c2ccc(F)cc2)n1CC[C@@H](O)C[C@@H](O)CC(=O)O` [Atorvastatin] + CCCCNC(=O)OCC#CI [3-iodo-2-propynyl butylcarbamate (IPBC)], the growth yield (40 h) turned out to be 69.3 ± 2.2% and the growth yield (72 h) was found to be 79.5 ± 1.3%.
With `O=C(O)C[C@H](O)C[C@H](O)/C=C/c1c(C2CC2)nc2ccccc2c1-c1ccc(F)cc1` [Pitavastatin calcium] + CCCCNC(=O)OCC#CI [3-iodo-2-propynyl butylcarbamate (IPBC)], the growth yield by setting is: (40 h) 14 ± 2.2%; (72 h) 39.4 ± 3.4%.
In the case of `CC(C)n1c(/C=C/C(O)CC(O)CC(=O)O)c(-c2ccc(F)cc2)c2ccccc21` (stereo not given) [Fluvastatin sodium salt] + CCCCNC(=O)OCC#CI [3-iodo-2-propynyl butylcarbamate (IPBC)], the growth yield was 13.8 ± 0.48% (40 h) and 33.9 ± 0.52% (72 h).
On to `C=CC[C@]1(O)CC[C@H]2[C@@H]3CCC4=CC(=O)CCC4=C3C=C[C@@]21C` [Altrenogest] + CCCCNC(=O)OCC#CI [3-iodo-2-propynyl butylcarbamate (IPBC)], for which the growth yield (40 h) stood at 96.6 ± 1.6% and the growth yield (72 h) came to 93.8 ± 2.3%.
For the molecule `COc1ccc(CCN)cc1OC` [Homoveratrylamine] + CCCCNC(=O)OCC#CI [3-iodo-2-propynyl butylcarbamate (IPBC)], the growth yield (40 h) amounted to 89.3 ± 5.4% and the growth yield (72 h) was 91.1 ± 6.4%.
Take `O=P(O)(O)C(O)(Cn1ccnc1)P(=O)(O)O` [Zoledronic acid hydrate] + CCCCNC(=O)OCC#CI [3-iodo-2-propynyl butylcarbamate (IPBC)]: the growth yield was determined as 102 ± 6.3% (40 h) and 105 ± 4.3% (72 h).
Take `O=C(Cn1ccnc1[N+](=O)[O-])NCCO` [Etanidazole] + CCCCNC(=O)OCC#CI [3-iodo-2-propynyl butylcarbamate (IPBC)]: the growth yield (40 h) was determined as 91.3 ± 3.3% and the growth yield (72 h) came to 92.2 ± 3.9%.
Take `COc1cc([S+](C)[O-])ccc1-c1nc2cccnc2[nH]1` (stereo not given) [Sulmazole] + CCCCNC(=O)OCC#CI [3-iodo-2-propynyl butylcarbamate (IPBC)]: the growth yield is, setting by setting: (40 h) 110 ± 9.8%; (72 h) 107 ± 4.2%.
`CO[C@H]1/C=C/O[C@@]2(C)Oc3c(C)c(O)c4c(O)c(c(/C=N/N5CCN(C)CC5)c(O)c4c3C2=O)NC(=O)/C(C)=C\C=C\[C@H](C)[C@H](O)[C@@H](C)[C@@H](O)[C@@H](C)[C@H](OC(C)=O)[C@@H]1C` [Rifampicin] + CCCCNC(=O)OCC#CI [3-iodo-2-propynyl butylcarbamate (IPBC)]: the growth yield (40 h) amounted to 89 ± 7% and the growth yield (72 h) was determined as 93.8 ± 3.6%.
On to `Nc1nc(=O)c2nc(CNc3ccc(C(=O)N[C@@H](CCC(=O)O)C(=O)O)cc3)cnc2[nH]1` [Folic acid] + CCCCNC(=O)OCC#CI [3-iodo-2-propynyl butylcarbamate (IPBC)], for which the growth yield was determined as 84.82 ± 0.32% (40 h) and 91.03 ± 0.84% (72 h).
Regarding `C[C@@H](c1ncncc1F)[C@](O)(Cn1cncn1)c1ccc(F)cc1F` [Voriconazole] + CCCCNC(=O)OCC#CI [3-iodo-2-propynyl butylcarbamate (IPBC)], the growth yield reads like this: (40 h) 5.24 ± 0.16%; (72 h) 4.09 ± 0.1%.
For the molecule `OC(Cn1cncn1)(Cn1cncn1)c1ccc(F)cc1F` [Fluconazole] + CCCCNC(=O)OCC#CI [3-iodo-2-propynyl butylcarbamate (IPBC)], the growth yield is, setting by setting: (40 h) 57.7 ± 5.9%; (72 h) 75.2 ± 8.5%.
As to `CNC(C)CCC=C(C)C` (stereo not given) [Isometheptene mucate] + CCCCNC(=O)OCC#CI [3-iodo-2-propynyl butylcarbamate (IPBC)], the growth yield (40 h) stood at 101 ± 16% and the growth yield (72 h) was 101 ± 8.4%.
`CC(O)(CS(=O)(=O)c1ccc(F)cc1)C(=O)Nc1ccc(C#N)c(C(F)(F)F)c1` (stereo not given) [Bicalutamide] + CCCCNC(=O)OCC#CI [3-iodo-2-propynyl butylcarbamate (IPBC)]: the growth yield is, setting by setting: (40 h) 94 ± 12%; (72 h) 97.5 ± 6.5%.
Take `CCOc1ccccc1OCC1CNCCO1` (stereo not given) [Viloxazine hydrochloride] + CCCCNC(=O)OCC#CI [3-iodo-2-propynyl butylcarbamate (IPBC)]: the growth yield was 103 ± 19% (40 h) and 102 ± 14% (72 h).
On the same counts, the results for `Clc1ccccc1C(c1ccccc1)(c1ccccc1)n1ccnc1` [Clotrimazole] + CCCCNC(=O)OCC#CI [3-iodo-2-propynyl butylcarbamate (IPBC)] are 5.08 ± 0.32% and 3.46 ± 0.1%.
`CCN1CCCC1CNC(=O)c1cc(S(N)(=O)=O)ccc1OC` (stereo not given) [Sulpiride] + CCCCNC(=O)OCC#CI [3-iodo-2-propynyl butylcarbamate (IPBC)]: the growth yield reads like this: (40 h) 86.41 ± 0.32%; (72 h) 90.3 ± 0.94%.
As for `CCC(C)(C)c1ccc(CC(C)CN2C[C@@H](C)O[C@@H](C)C2)cc1` (stereo not given in full) [Amorolfine hydrochloride] + CCCCNC(=O)OCC#CI [3-iodo-2-propynyl butylcarbamate (IPBC)], the growth yield (40 h) was 3.97 ± 0.16% and the growth yield (72 h) came to 2.94 ± 0.21%.
On the same counts, the results for `C[C@]12COC(=O)C[C@@H]1CC[C@@H]1[C@@H]2CC[C@@]2(C)[C@H]1CC[C@]2(C)O` [Oxandrolone] + CCCCNC(=O)OCC#CI [3-iodo-2-propynyl butylcarbamate (IPBC)] are 102.8 ± 0.79% and 101.8 ± 0.94%.
On to `CCN(CC)C(=O)Nc1ccc(OCC(O)CNC(C)(C)C)c(C(C)=O)c1` (stereo not given) [Celiprolol hydrochloride] + CCCCNC(=O)OCC#CI [3-iodo-2-propynyl butylcarbamate (IPBC)], for which the growth yield runs as follows: (40 h) 87 ± 5.7%; (72 h) 92.2 ± 3.9%.
In the case of `CN[C@@H]1[C@@H](O)[C@@H](O[C@@H]2[C@@H](O)[C@H](O[C@H]3O[C@H](CN)CC[C@H]3N)[C@@H](N)C[C@H]2N)OC[C@]1(C)O.CN[C@@H]1[C@@H](O)[C@@H](O[C@@H]2[C@@H](O)[C@H](O[C@H]3O[C@H]([C@@H](C)N)CC[C@H]3N)[C@@H](N)C[C@H]2N)OC[C@]1(C)O.CN[C@@H]1[C@@H](O)[C@@H](O[C@@H]2[C@@H](O)[C@H](O[C@H]3O[C@H]([C@@H](C)NC)CC[C@H]3N)[C@@H](N)C[C@H]2N)OC[C@]1(C)O` [Gentamicine sulfate] + CCCCNC(=O)OCC#CI [3-iodo-2-propynyl butylcarbamate (IPBC)], the growth yield stood at 98.3 ± 7.5% (40 h) and 101 ± 4.4% (72 h).
For the molecule `CC1OC(OC2/C=C/C=C/C=C/C=C/CC/C=C/C=C/[C@H](C)[C@@H](O)[C@@H](C)[C@H](C)OC(=O)CC(O)CC(O)CC(O)CCC(O)C(O)C[C@]3(O)CC(O)C(C(=O)O)C(C2)O3)C(O)C(N)C1O` (stereo not given in full) [Nystatine] + CCCCNC(=O)OCC#CI [3-iodo-2-propynyl butylcarbamate (IPBC)], the growth yield (40 h) came to 50.5 ± 2.5% and the growth yield (72 h) came out at 104 ± 2.3%.
Consider `C[C@@H]1[C@H](O)[C@@H](C)/C=C/C=C/C=C/C=C/C=C/C=C/C=C/[C@H](O[C@@H]2O[C@H](C)[C@@H](O)[C@H](N)[C@@H]2O)C[C@@H]2O[C@](O)(C[C@@H](O)C[C@@H](O)[C@H](O)CC[C@@H](O)C[C@@H](O)CC(=O)O[C@H]1C)C[C@H](O)[C@H]2C(=O)O` [Amphotericin B] + CCCCNC(=O)OCC#CI [3-iodo-2-propynyl butylcarbamate (IPBC)], for which the growth yield was 37.3 ± 4.6% (40 h) and 92.61 ± 0.73% (72 h).
For `Clc1cccc(Cl)c1NC1=NCCN1` [Clonidine hydrochloride] + CCCCNC(=O)OCC#CI [3-iodo-2-propynyl butylcarbamate (IPBC)], the growth yield by setting is: (40 h) 92.9 ± 5.6%; (72 h) 99.2 ± 4.4%.
On the same counts, the results for `Cc1oncc1C(=O)Nc1ccc(C(F)(F)F)cc1` [Leflunomide] + CCCCNC(=O)OCC#CI [3-iodo-2-propynyl butylcarbamate (IPBC)] are 40.2 ± 3% and 82 ± 1.5%.
Consider `CC1CCc2cc(F)cc3c(=O)c(C(=O)O)cn1c23` (stereo not given) [Flumequine] + CCCCNC(=O)OCC#CI [3-iodo-2-propynyl butylcarbamate (IPBC)], for which the growth yield stood at 78.63 ± 0.16% (40 h) and 97.12 ± 0.84% (72 h).
Consider `COC(=O)[C@H]1[C@H]2C[C@@H]3c4[nH]c5cc(OC)ccc5c4CCN3C[C@H]2C[C@@H](OC(=O)c2cc(OC)c(OC)c(OC)c2)[C@@H]1OC` [Reserpine] + CCCCNC(=O)OCC#CI [3-iodo-2-propynyl butylcarbamate (IPBC)], for which the growth yield reads like this: (40 h) 102 ± 3.2%; (72 h) 104 ± 2%.
Regarding `CC(=O)NC1CCSC1=O` (racemic) [N-Acetyl-DL-homocysteine Thiolactone] + CCCCNC(=O)OCC#CI [3-iodo-2-propynyl butylcarbamate (IPBC)], the growth yield came out at 95.8 ± 7.8% (40 h) and 96.3 ± 7.8% (72 h).
On the same counts, the results for `CC(C(=O)O)c1cccc(C(=O)c2ccccc2)c1` (stereo not given) [Ketoprofen] + CCCCNC(=O)OCC#CI [3-iodo-2-propynyl butylcarbamate (IPBC)] are 74 ± 0.95% and 86.4 ± 1.5%.
With `CC(C(=O)O)c1ccc(-c2ccccc2)c(F)c1` (stereo not given) [Flurbiprofen] + CCCCNC(=O)OCC#CI [3-iodo-2-propynyl butylcarbamate (IPBC)], the growth yield is 43.4 ± 3.3% (40 h) and 76.9 ± 2% (72 h).
In the case of `CC(C(=O)O)c1cccc(Oc2ccccc2)c1` (stereo not given) [Fenoprofen calcium salt dihydrate] + CCCCNC(=O)OCC#CI [3-iodo-2-propynyl butylcarbamate (IPBC)], the growth yield was 73.9 ± 12% (40 h) and 84 ± 9.1% (72 h).
On to `NC(CO)C(=O)NNCc1ccc(O)c(O)c1O` (stereo not given) [Benserazide hydrochloride] + CCCCNC(=O)OCC#CI [3-iodo-2-propynyl butylcarbamate (IPBC)], for which the growth yield was determined as 63.9 ± 0.64% (40 h) and 75.2 ± 0.52% (72 h).
